Values joined by “and” are separate entries in the source; they are usually repeats but may differ in a detail not shown here. Identical values can stand only once. A number with no mark means an inactive call. Results filed as inconclusive are left out. Where a call stands in place of a potency, no number is given. Active and inactive are the calls of the source. Unless noted, calls come from the whole dose curve; as a rule, active = well fitted curve in the direction sought with a large enough effect; inconclusive = small, poorly fitted or top-dose-only effect, or another doubt; inactive = no such curve, though single readings can be large; an effect the other way counts as inactive or inconclusive.
Key:
[1] = molecular target: Mitogen-activated protein kinase 10 (Mus musculus) (UniProt Q61831); test: JNK3 AlphaScreen Assay (AID 530; active = well fitted curve in either direction with a large enough effect, not every such curve was filed as active;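 note: kinase came from lysate of stimulated human HepG2 cells; signal reports phosphorylation of biotinylated GST-cJun 1-79 at Ser73 with 10 µM ATP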)
Summary of the method: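 Pre-activated (IL-1β/TNFα) JNK3 in HepG2 lysates phosphorylates biotin-GST-cJun(1-79), 10 uM ATP; anti-phospho-cJun(Ser73) AlphaScreen read at room temperature, pH 7.6 Tris buffer. Compounds pre-incubated 15 min as titrations.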

[2] = Cell Viability - N2a (AID 540); conditions: N2a mouse neuroblastoma cell viability; activity change, negative = cytotoxicity: at 92.2 µM (top of the series); note: nearly all actives have a fitted effect of over 45% in size; note: potency is the fitted concentration of half-maximal effect
Summary of the method: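 Luminescent ATP signal (CellTiter-Glo, 20 min at room temperature) served as the viability read-out after N2a cells were treated with compounds for 40 hours at 37 °C. Concentration-response data were fitted to the Hill equation for AC50.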

[3] = Cell Viability - NIH 3T3 (AID 541); conditions: NIH 3T3 cell viability, qHTS; activity change, negative = cytotoxicity: at 92.2 µM (top of the series); note: nearly all actives have a fitted effect of over 25% in size; note: potency is the fitted concentration of half-maximal effect
Summary of the method: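 Luminescent ATP signal (CellTiter-Glo) served as the viability read-out after NIH 3T3 cells were exposed to compounds over a concentration range for 40 hr at 37 °C. Hill-equation modelling of concentration-response data gave AC50.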

[4] = Cell Viability - HUV-EC-C (AID 542); note: nearly all actives have a fitted effect of over 35% in size; note: potency is the fitted concentration of half-maximal effect
Summary of the method: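 qHTS cytotoxicity: HUV-EC-C, 1000 cells/well, 5 hr settle, compound 40 hr 37 °C, CellTiter-Glo, luminescence. AC50 via Hill equation.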

[5] = Cell Viability - H-4-II-E (AID 543); note: nearly all actives have a fitted effect of over 35% in size; note: potency is the fitted concentration of half-maximal effect
Summary of the method: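 Luminescent ATP signal (CellTiter-Glo) served as the viability read-out, with cytotoxicity seen as a concentration-dependent ATP drop. Cells were treated for 40 hours in complete medium. AC50 values derive from Hill-equation modelling.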

[6] = Cell Viability - SH-SY5Y (AID 544); note: nearly all actives have a fitted effect of over 55% in size; note: potency is the fitted concentration of half-maximal effect
Summary of the method: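 Luminescent ATP read-out (CellTiter-Glo) measures loss of viable SH-SY5Y neuroblastoma cells after 40 hr compound exposure at 37 °C. AC50 values derive from standard Hill modelling of qHTS concentration-response data.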

[7] = Cell Viability - Mesenchymal (AID 546);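 note: cells exposed to compound for 40 hours before reading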; note: potency is the fitted concentration of half-maximal effect
Summary of the method: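 Human kidney mesenchymal cells from normal renal glomeruli, 1000 cells/well, rested 5 hr at 37 °C, then treated 40 hr at 37 °C in complete medium. Cellular ATP read by CellTiter-Glo luminescence; AC50 from Hill-equation fits.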

[8] = Cellular Toxicity (caspase-3) HepG2 (AID 654);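 note: cells exposed to compound for 16 hours before reading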
Summary of the method: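 Cells plated 5 hr at 37 °C, compound added, incubated 16 hr at 37 °C. Caspase-Glo 3/7 reagent followed, 20 min at room temperature, then luminescence read. Activation scored as signal increase; AC50 from Hill fit.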

[9] = Cellular Toxicity (caspase-3) Jurkat (AID 655);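 note: cells exposed to compound for 16 h at 37 °C before reading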
Summary of the method: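 5000 Jurkat cells/well; compound 16 hr, 37 °C; Caspase-Glo 3/7 added, 20 min RT; luminescence read. Norm: DMSO = 0%, tamoxifen 100 uM = 100%. AC50, Hill model.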

[10] = Cellular Toxicity (caspase-3) HUV-EC-C (AID 656)
Summary of the method: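 qHTS; HUV-EC-C, 1000 cells/well; 5 hr settle, 16 hr cmpd, 37°C; Caspase-Glo 3/7, 20 min RT; luminescence. Norm: DMSO = 0%, tamoxifen 100 uM = 100%. Hill-fit AC50.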

[11] = Cellular Toxicity (caspase-3) SHSY5Y (AID 657)
Summary of the method: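 qHTS, SH-SY5Y, 1500 cells/well, 5 h pre-incubation 37 °C; compound 16 h 37 °C; Caspase-Glo 3/7 1 h RT; luminescence. Norm.: DMSO = 0, 10 uM staurosporine = 100%. Hill fit → AC50.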

[12] = Cellular Toxicity (caspase-3) BJ (AID 658); conditions: Potency: caspase-3 activation
Summary of the method: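 BJ human foreskin fibroblasts, 1000 cells/well, treated 16 hours at 37 °C in complete medium; caspase 3/7 activity by Caspase-Glo luminescence after 1 hr at room temperature. Normalized to DMSO and 10 uM staurosporine; AC50 from Hill fits.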

[13] = Cellular Toxicity (caspase-3) MRC-5 (AID 659); conditions: Potency: caspase-3 activation
Summary of the method: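 MRC-5 human normal lung fibroblasts, 1500 cells/well, treated 16 h at 37 °C in complete medium. Caspase 3/7 measured by Caspase-Glo luminescence after 1 h at room temperature. Normalized to DMSO and 10 uM staurosporine; AC50 from Hill fit.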

[14] = Cellular Toxicity (caspase-3) Mesangial (AID 660);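 note: combined caspase 3 and 7 activity read by Caspase-Glo luminescence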
Summary of the method: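 Mesangial cells, 1000/well, 5 h settle at 37 °C; compound 16 h, 37 °C; Caspase-Glo 3/7 reagent 20 min RT; luminescence. Norm.: DMSO = 0%, tamoxifen 100 uM = 100%. AC50, Hill fit.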

[15] = Cellular Toxicity (caspase-3) H-4-II-E (AID 663);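 note: cells exposed to compound for 16 hr before readout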
Summary of the method: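 Rat hepatoma H-4-II-E cells (1500/well) plated 5 hr, then exposed to compound titrations for 16 hr at 37 °C. Caspase-Glo 3/7 luminescence read after 20 min at RT; data normalized to DMSO and 100 uM tamoxifen, AC50 from Hill fits.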

[16] = Cellular Toxicity (caspase-3) Hek293 (AID 664);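 note: cells exposed to compound for 16 h at 37 °C before readout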
Summary of the method: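 Cells plated, 5 hr at 37 °C; compounds added; 16 hr at 37 °C; Caspase-Glo 3/7 reagent, 20 min RT; luminescence read. Activation expressed relative to DMSO and 100 uM tamoxifen, AC50 by Hill model.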

[17] = molecular target: Glucocorticoid receptor (Homo sapiens) (UniProt P04150); test: GR-GFP Redistribution (AID 450;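 active = compounds whose dose series gives a full or clear partial fitted curve of increased nuclear translocation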; note: potency is the fitted concentration of half-maximal effect); conditions: U2OS GR-GFP nuclear translocation, laser cytometry, 2 h
[18] = molecular target: Glucocorticoid receptor (Homo sapiens) (UniProt P04150); test: GR-EFC Redistribution (AID 451; calls by dose curve; note: potency is the fitted concentration of half-maximal effect); conditions: CHO-K1 GR-EFC translocation, beta-gal luminescence, 2 h
Summary of the method: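 CHO-K1 cells expressing nuclear EA and GR-ED fragments of b-gal; compounds titrated up to 46 uM final, 2 h at 37 C. GR nuclear translocation read as complemented b-gal luminescence after 1 h RT detection.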

[19] = molecular target: 3',5'-cyclic-AMP phosphodiesterase 4B (Homo sapiens) (UniProt Q07343); test: qHTS Assay for Inhibitors of PDE-IV (AID 607; active = well fitted activation curve with a large enough effect in the main read-out, with a control signal flat, not every such curve was filed as active)
Summary of the method: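 The readout is membrane depolarisation from a cAMP-sensing CNG channel, detected with a potential dye at ex 535/em 590. Cells were HEK293-derived (endogenous PDE-IV) at 1000 cells/well, titrated up to 22.9 uM final.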

Sequence of Glucocorticoid receptor (Homo sapiens) (P04150 whole entry, looked up, the tested form may be a part): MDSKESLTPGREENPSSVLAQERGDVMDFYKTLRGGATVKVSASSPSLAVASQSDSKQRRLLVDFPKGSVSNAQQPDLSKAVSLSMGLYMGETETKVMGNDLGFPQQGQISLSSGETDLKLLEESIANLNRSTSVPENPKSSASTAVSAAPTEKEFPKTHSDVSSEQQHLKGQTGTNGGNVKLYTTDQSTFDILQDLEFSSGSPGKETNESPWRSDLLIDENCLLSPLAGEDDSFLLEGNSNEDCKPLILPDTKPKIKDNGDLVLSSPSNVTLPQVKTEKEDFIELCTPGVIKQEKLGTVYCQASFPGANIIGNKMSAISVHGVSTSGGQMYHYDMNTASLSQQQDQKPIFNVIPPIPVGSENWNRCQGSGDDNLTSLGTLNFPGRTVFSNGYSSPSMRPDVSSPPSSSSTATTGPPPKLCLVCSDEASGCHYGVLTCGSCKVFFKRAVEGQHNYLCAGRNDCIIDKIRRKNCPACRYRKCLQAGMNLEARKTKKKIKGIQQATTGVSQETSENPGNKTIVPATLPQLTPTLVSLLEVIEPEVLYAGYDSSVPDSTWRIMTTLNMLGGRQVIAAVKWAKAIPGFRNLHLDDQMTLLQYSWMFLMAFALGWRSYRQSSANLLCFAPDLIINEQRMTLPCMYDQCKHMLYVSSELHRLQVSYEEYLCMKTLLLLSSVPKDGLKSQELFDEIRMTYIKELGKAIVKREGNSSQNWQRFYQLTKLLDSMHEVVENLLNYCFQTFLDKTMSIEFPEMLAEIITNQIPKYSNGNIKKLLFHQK
Sequence of 3',5'-cyclic-AMP phosphodiesterase 4B (Homo sapiens) (Q07343 whole entry, looked up): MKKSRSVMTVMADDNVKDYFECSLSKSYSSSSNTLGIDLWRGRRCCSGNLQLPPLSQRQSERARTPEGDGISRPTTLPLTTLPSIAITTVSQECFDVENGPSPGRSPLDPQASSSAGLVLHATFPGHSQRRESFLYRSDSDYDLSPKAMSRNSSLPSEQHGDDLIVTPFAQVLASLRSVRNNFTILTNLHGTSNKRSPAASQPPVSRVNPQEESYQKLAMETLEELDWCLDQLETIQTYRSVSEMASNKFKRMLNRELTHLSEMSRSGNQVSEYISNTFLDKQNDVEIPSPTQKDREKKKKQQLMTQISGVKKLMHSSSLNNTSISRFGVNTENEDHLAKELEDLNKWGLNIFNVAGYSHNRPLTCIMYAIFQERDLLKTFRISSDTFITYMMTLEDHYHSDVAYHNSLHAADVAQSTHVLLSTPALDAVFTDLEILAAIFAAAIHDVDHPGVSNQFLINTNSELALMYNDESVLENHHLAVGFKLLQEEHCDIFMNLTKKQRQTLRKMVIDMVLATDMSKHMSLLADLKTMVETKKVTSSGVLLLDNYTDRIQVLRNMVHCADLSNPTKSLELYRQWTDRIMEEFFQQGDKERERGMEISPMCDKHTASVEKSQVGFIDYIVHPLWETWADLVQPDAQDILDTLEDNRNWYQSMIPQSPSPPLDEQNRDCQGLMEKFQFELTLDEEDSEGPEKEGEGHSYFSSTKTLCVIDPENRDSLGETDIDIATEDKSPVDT

For `ClC(Cl)(Cl)Cl`, the outcome [1] was “inactive”, the Potency [2] was “inactive” and the Potency [3] was “inactive”. For the same compound, the Potency [4] was “inactive”, the Potency [5] was “inactive” and the Potency [6] was “inactive”. For the same compound, the Potency [7] was “inactive”, the outcome [8] was “inactive” and the Potency [9] was “inactive”. The outcome [10] was “inactive”, the outcome [11] was “inactive” and the Potency [12] was “inactive”. The Potency [13] was “inactive”, the outcome [14] was “inactive” and the outcome [15] was “inactive”. For the same compound, the outcome [16] was “inactive”.
In the case of `CCCCCCCCOC(=O)c1ccccc1C(=O)OCCCCCCCC`, the outcome [1] was “inactive”, the Potency [2] was “inactive” and the Potency [3] was “inactive”. For the same compound, the Potency [4] was “inactive”, the Potency [5] was “inactive” and the Potency [6] was “inactive”. The Potency [7] was “inactive”, the outcome [8] was “inactive” and the Potency [9] was “inactive”. For the same compound, the outcome [10] was “inactive”, the outcome [11] was “inactive” and the Potency [12] was “inactive”. The Potency [13] was “inactive”, the outcome [14] was “inactive” and the outcome [15] was “inactive”. The outcome [16] was “inactive”.
With `O=c1c2ccccc2[se]n1-c1ccccc1` the Potency [17] was > 46 µM and > 20.6 µM, the Potency [18] was > 46 µM and > 20.6 µM and the Potency [19] was “inactive”.
With `C[C@H]1CC[C@@H]2[C@@H](C)[C@H]3[C@H](C[C@H]4[C@@H]5CC=C6CC(O[C@@H]7O[C@H](CO)[C@H](O)[C@H](O[C@@H]8O[C@H](CO)[C@@H](O)[C@H](O)[C@H]8O)[C@H]7O[C@H]7O[C@@H](C)[C@H](O)[C@@H](O)[C@H]7O)CC[C@]6(C)[C@H]5CC[C@]34C)N2C1` (stereo partly specified) the outcome [1] was “inactive”, the Potency [2] was 31.6 µM (active) and the Potency [3] was 31.6 µM (active). The Potency [4] was 31.6 µM (active), the Potency [5] was 31.6 µM (active) and the Potency [6] was 31.6 µM (active). The Potency [7] was 31.6 µM (active), the outcome [8] was “inactive” and the Potency [9] was “inactive”. For the same compound, the outcome [10] was “inactive”, the outcome [11] was “inactive” and the Potency [12] was “inactive”. For the same compound, the Potency [13] was “inactive”, the outcome [14] was “inactive” and the outcome [15] was “inactive”. For the same compound, the outcome [16] was “inactive”.
In the case of `O=[N+]([O-])c1ccc(F)c([N+](=O)[O-])c1`, the outcome [1] was “inactive”, the activity change, negative = cytotoxicity [3] was -151% (active) and the Potency [4] was “inactive”. The Potency [6] was 25.1 µM (active), the Potency [7] was “inactive” and the outcome [8] was “inactive”. The Potency [9] was “inactive”, the outcome [10] was “inactive” and the outcome [11] was “inactive”. The Potency [12] was “inactive”, the Potency [13] was “inactive” and the outcome [14] was “inactive”. The outcome [15] was “inactive” and the outcome [16] was “inactive”.
For `O=C/C=C/c1ccccc1`, the outcome [1] was “inactive”, the Potency [2] was “inactive” and the Potency [3] was 12.6 µM (active). The Potency [4] was “inactive”, the Potency [5] was “inactive” and the Potency [6] was “inactive”. The Potency [7] was “inactive”, the outcome [8] was “inactive” and the Potency [9] was “inactive”. The outcome [10] was “inactive”, the outcome [11] was “inactive” and the Potency [12] was “inactive”. The Potency [13] was “inactive”, the outcome [14] was “inactive” and the outcome [15] was “inactive”. For the same compound, the outcome [16] was “inactive”.
